The results in this text go back to PubChem BioAssay (NCI).

Each structure is given as a SMILES string. Compounds without any hit were thinned out: in the full panel of roughly 79,000, 15% have a hit. Values without a mark were called inactive. Calls of active or inactive are those of the source. No stated cut-off is given here; in the data, active means growth inhibition above about 70%; inactive means the rest.

Experiment [1] can be described thus: NCI Yeast Anticancer Drug Screen. Data for the rad50 strain (AID 155).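 Further: 0% = growth of vehicle-only cultures of the same strain.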 Conditions: S. cerevisiae rad50 strain growth inhibition; at 50.0 µM; active compounds read high. The essentials: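 Vehicle-treated cultures provide the reference for the growth inhibition reported for compound-exposed, repair-deficient yeast.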
Experiment [2] can be described thus: NCI Yeast Anticancer Drug Screen. Data for the mec2-1 strain (AID 157). Conditions: S. cerevisiae mec2-1 strain, at 50.0 µM, active compounds read high. The procedure, abridged: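 Each compound was tested on mec2-1 yeast, a strain altered in DNA damage repair or cell cycle control. Growth inhibition is reported relative to vehicle.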
Experiment [3] is described as follows: NCI Yeast Anticancer Drug Screen. Data for the sgs1 mgt1 strain (AID 161).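 Further: 0% = growth of cultures given vehicle only.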 As to conditions: S. cerevisiae sgs1 mgt1 strain, at 50.0 µM, active compounds read high. The essentials:
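Test agents were incubated with a DNA-repair-mutant yeast strain. Growth was then read and compared against vehicle-treated controls.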

Experiment [4] in a line: NCI Yeast Anticancer Drug Screen. Data for the cln2 rad14 strain (AID 165).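 Further: 0% = growth equal to vehicle treated cultures.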 As to conditions: S. cerevisiae cln2 rad14 strain, at 50.0 µM, active compounds read high. The essentials:
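Test compounds were added to cln2 rad14 yeast cultures; inhibition of growth was then determined by comparison with vehicle treatment.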

A short description of experiment [5]: NCI Yeast Anticancer Drug Screen. Data for the bub3 strain (AID 167). As to conditions: S. cerevisiae bub3 mutant strain, at 50.0 µM, active compounds read high. The essentials:
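Mutant yeast screening strain plus compound; vehicle-treated cultures serve as the 0% inhibition reference.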

Experiment [6] in a line: NCI Yeast Anticancer Drug Screen. Data for the mlh1 rad18 strain (AID 175). Conditions: S. cerevisiae mlh1 rad18 strain growth inhibition; at 50.0 µM; active compounds read high. The essentials: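 Inhibition values reflect reduced growth of mutant yeast versus vehicle-treated controls following compound exposure; the mutations affect DNA damage repair.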

Consider `O=C1c2ccccc2C(=O)N1N1C(=O)c2ccccc2C1=O`, for which the growth inhibition in experiment [1] was 3.95%; in experiment [2], -16.8%; in experiment [3], -4.45%; in experiment [4] it was 14%; in experiment [5], -4.7%; in experiment [6], 17.4%.

On to `CC12CCC(O)CC1=CCC1C2CCC2(C)C1CCC21SCCS1` (stereo unspecified), for which the growth inhibition was 2.35% in experiment [1]; 9.7% in experiment [2]; 20.2% in experiment [3]; 14.4% in experiment [4]; 13.8% in experiment [5]; 13% in experiment [6].

For the molecule `Cc1cn(C2CC(N(C)O)C(CO)O2)c(=O)[nH]c1=O` (stereo unspecified), the growth inhibition in experiment [1] was -16.8%; in experiment [2] it was -27%; in experiment [3], -8.15%; in experiment [4], -34.7%; in experiment [5] it was -12.3%; in experiment [6] it was -58.9%.

For the molecule `O=S(O)OS(=O)O`, the growth inhibition in experiment [1] is -5.95%; in experiment [2], -19.4%; in experiment [3], -15.6%; in experiment [4], -0.4%; in experiment [5], 18.9%; in experiment [6] it was -13.3%.

For `COc1ccc(C2=Nc3cccc4c3N(CCC4)C2c2ccc(OC)cc2)cc1` (stereo unspecified), the growth inhibition in experiment [1] is 0.45%; in experiment [2], 2.45%; in experiment [3], 3%; in experiment [4] it was 7.6%; in experiment [5], -2.95%; in experiment [6], 4.8%.

As for `O=C(O)c1c(Cl)ccc(F)c1Cl`, the growth inhibition was 9.45% in experiment [1]; 1.2% in experiment [2]; 4.5% in experiment [3]; -11.9% in experiment [4]; 11.3% in experiment [5]; 8.35% in experiment [6].

As for `CC1(C)CCCC(C)(C)C1=NO`, the growth inhibition was -20.2% in experiment [1]; -5.6% in experiment [2]; -9.75% in experiment [3]; 12.4% in experiment [4]; 5.75% in experiment [5]; 22.9% in experiment [6].

On to `CC1(C)OCC(C2OC3OC(C)(C)OC3C2c2ccccc2)O1` (stereo unspecified), for which the growth inhibition was -3.55% in experiment [1]; -9% in experiment [2]; -31.1% in experiment [3]; 1.4% in experiment [4]; -2.8% in experiment [5]; 2.2% in experiment [6].

With `O=C(O)C12CCC(CC1=O)C2` (stereo unspecified), the growth inhibition was 5.8% in experiment [1]; 4.4% in experiment [2]; 11.3% in experiment [3]; 13.7% in experiment [4]; -2% in experiment [5]; 14.1% in experiment [6].

For `N#Cc1ccc(Nc2cnc3ccc(N)cc3n2)cc1`, the growth inhibition in experiment [1] was -41.2%; in experiment [2], -37.6%; in experiment [3], -43.8%; in experiment [4], -25.4%; in experiment [5], -25.4%; in experiment [6], -54.1%.

For the molecule `CC(=O)NNC(=S)N/C=C(\C#N)c1nc2ccccc2s1`, the growth inhibition is 22.2% in experiment [1]; 12.2% in experiment [2]; -17.2% in experiment [3]; 18.4% in experiment [4]; -10.7% in experiment [5]; 12.1% in experiment [6].

Regarding `O=C1c2ccccc2C(=O)N1CCCSc1ccccc1`, the growth inhibition in experiment [1] was -10.2%; in experiment [2], -12.7%; in experiment [3] it was -21.9%; in experiment [4], -15.6%; in experiment [5], -32.4%; in experiment [6], -33.9%.

Take `Cc1ncc(C(N)=O)c(N)n1`: the growth inhibition is 21% in experiment [1]; -2.05% in experiment [2]; -11.6% in experiment [3]; -42% in experiment [4]; -13.6% in experiment [5]; 8.3% in experiment [6].

With `N#Cc1nc(-c2cc([N+](=O)[O-])cc([N+](=O)[O-])c2)oc1N`, the growth inhibition in experiment [1] is -14.6%; in experiment [2] it was -10.6%; in experiment [3] it was -4.7%; in experiment [4] it was 1.8%; in experiment [5] it was 0.05%; in experiment [6], -8.6%.

As to `Cc1ccc2nc(NC(=O)OCc3ccccc3)sc2c1`, the growth inhibition in experiment [1] was 4.1%; in experiment [2], 20.1%; in experiment [3], -11.8%; in experiment [4], 6.95%; in experiment [5], 8.6%; in experiment [6] it was 9.65%.

Regarding `CNc1ncn(-c2c(C)cccc2C)c(=O)n1`, the growth inhibition was -2.5% in experiment [1]; -3.6% in experiment [2]; 8.85% in experiment [3]; -15.8% in experiment [4]; -2.65% in experiment [5]; 4.05% in experiment [6].

As to `Oc1nc2nc[nH]n2c1N=Nc1ccccc1`, the growth inhibition is -22.7% in experiment [1]; -12.9% in experiment [2]; -7.5% in experiment [3]; -12.5% in experiment [4]; 10.3% in experiment [5]; 6.9% in experiment [6].

In the case of `COC(=O)C(=O)C(C(=O)C(=O)Nc1nc(=S)[nH][nH]1)c1nc2ccc([N+](=O)[O-])cc2[nH]c1=O` (stereo unspecified), the growth inhibition was 36% in experiment [1]; 20.6% in experiment [2]; 11.1% in experiment [3]; -17.6% in experiment [4]; 22.4% in experiment [5]; 18.9% in experiment [6].

Regarding `COC(=O)CC(C)N(c1cccc(Cl)c1)S(=O)(=O)c1ccc(C)cc1` (stereo unspecified), the growth inhibition was 52.3% in experiment [1]; 7.1% in experiment [2]; 76.3% (active) in experiment [3]; -30.9% in experiment [4]; 24.1% in experiment [5]; 32.5% in experiment [6].

On to `Cc1[nH]c2ccccc2c1C(Cc1ccccc1NC(=O)CCC(=O)O)c1c[nH]c2ccccc12` (stereo unspecified), for which the growth inhibition in experiment [1] is 9%; in experiment [2], -5.05%; in experiment [3], -4.5%; in experiment [4], -1.5%; in experiment [5], -0.9%; in experiment [6] it was 1.05%.

For `Nc1ccccc1C(=O)/C=C/c1c(O)ccc2ccccc12`, the growth inhibition in experiment [1] is 29.6%; in experiment [2], 9.5%; in experiment [3] it was 10.2%; in experiment [4], 15.9%; in experiment [5] it was 21.1%; in experiment [6] it was 34.3%.
